What all share (test): NCI-60 one-dose screen, 48 h (100 = growth as untreated, 0 = no growth, -100 = all killed)
In one assay the test system is HT29 colon. The settings on record: 10 µM unless noted.
The test system of another assay is SNB-75 CNS. The settings on record: 10 µM unless noted.
For the next assay, the system named is SNB-19 CNS. The settings on record: 10 µM unless noted.
In the next assay the test system is U251 CNS. The settings on record: 10 µM unless noted.
For a further assay, the system named is PC-3 prostate. The settings on record: 10 µM unless noted.
The next assay relates to SK-MEL-5 melanoma. The settings on record: 10 µM unless noted.
The next assay relates to UACC-62 melanoma. The settings on record: 10 µM unless noted.
Another assay has as its system LOX IMVI melanoma. The settings on record: 10 µM unless noted.
The next assay concerns SK-MEL-28 melanoma. The settings on record: 10 µM.
The subject of a further assay is SK-MEL-2 melanoma. The settings on record: 10 µM unless noted.
The subject of another assay is EKVX NSCLC. The settings on record: 10 µM unless noted.
The test system of the next assay is SN12C renal. The settings on record: 10 µM unless noted.
The next assay concerns UO-31 renal. The settings on record: 10 µM unless noted.
A further assay deals with TK-10 renal. The settings on record: 10 µM unless noted.
Another assay deals with ACHN renal. The settings on record: 10 µM unless noted.
Another assay relates to CAKI-1 renal. The settings on record: 10 µM unless noted.
The test system of the next assay is A498 renal. The settings on record: 10 µM unless noted.
The next assay relates to CCRF-CEM leukemia. The settings on record: 10 µM unless noted.
The next assay has as its system MOLT-4 leukemia. The settings on record: 10 µM unless noted.
A further assay relates to SR leukemia. The settings on record: 10 µM unless noted.

The panel holds about 83,000 compounds, 20% with a hit somewhere; the sample as a whole holds those more often.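 Plates (96-well) were seeded with cells, treated with compound at one concentration, and incubated for 48 hours before percent growth was determined.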 A number with no mark means an inactive call. Activity calls are given as the source filed them. The calls were made as follows: active = growth percent below 10; inactive = the rest.

On to `CC1=C(C(=O)OCC2CCN(C(=O)OC(C)(C)C)CC2)[C@@H](c2cccc(C#N)c2)C2=C(CC(C)(C)CC2=O)N1`, for which the growth was 18.3% in the assay with HT29 colon; 56.9% with SNB-75 CNS; 43% in the assay on SNB-19 CNS; 41.4% in the assay on U251 CNS; 48% with PC-3 prostate; 3.59% (active) in the assay on SK-MEL-5 melanoma. The growth with UACC-62 melanoma was 43%; in the assay with LOX IMVI melanoma it was 9.5% (active); in the assay with SK-MEL-28 melanoma, 61.3%; with SK-MEL-2 melanoma it was 70.4%; with EKVX NSCLC, 63.7%; with SN12C renal, 42.7%. The growth in the assay on UO-31 renal is 42.1%; with TK-10 renal it was 68.5%; in the assay with ACHN renal, 38.5%; in the assay on CAKI-1 renal, 38.4%; with A498 renal, 75.3%; with CCRF-CEM leukemia it was 36.8%. Moreover, the growth with MOLT-4 leukemia was 12.5%.

For the molecule `COc1ccc(OC)c(/C=C/C(=O)c2c(C)nc3ccccc3c2/C=C/c2ccccc2)c1`, the growth is 37.2% with HT29 colon; 59.2% in the assay on SNB-75 CNS; 80.9% in the assay on SNB-19 CNS; 54.1% with U251 CNS; 59.4% in the assay on PC-3 prostate; 82.9% in the assay on SK-MEL-5 melanoma. Also, the growth with UACC-62 melanoma is 50.1%; with LOX IMVI melanoma it was 42.8%; in the assay with SK-MEL-28 melanoma, 95.1%; in the assay on SK-MEL-2 melanoma, 72.2%; in the assay with EKVX NSCLC it was 79.4%; in the assay with SN12C renal it was 58.1%. In addition, the growth is 60.3% with UO-31 renal; 112% in the assay on TK-10 renal; 74.6% with ACHN renal; 54.4% in the assay on CAKI-1 renal; 83.2% with A498 renal; 9.58% (active) with CCRF-CEM leukemia. Moreover, the growth in the assay with MOLT-4 leukemia is 10.2%.

Take `O=C1NC(=O)C(=Cc2cn(Cc3cn(Cc4ccc(Cl)cc4Cl)nn3)c3ccccc23)C(=O)N1`: the growth with HT29 colon was 111%; with SNB-75 CNS it was 75.4%; in the assay on SNB-19 CNS it was 88.5%; with U251 CNS it was 91%; with PC-3 prostate it was 89.6%; in the assay with SK-MEL-5 melanoma it was 69.5%. Moreover, the growth in the assay on UACC-62 melanoma was 67.6%; with LOX IMVI melanoma, 80.1%; in the assay with SK-MEL-28 melanoma it was 107%; in the assay on SK-MEL-2 melanoma, 79.3%; in the assay with EKVX NSCLC, 104%; with SN12C renal it was 90.4%. The growth with UO-31 renal was 63.9%; with TK-10 renal, 68.8%; in the assay with ACHN renal it was 102%; with CAKI-1 renal, 56.3%; with A498 renal it was 38.3%; in the assay with CCRF-CEM leukemia it was 76.4%. The growth in the assay with MOLT-4 leukemia was 84.6%.

As to `Clc1ccc(COc2ccc(Nc3ncnc4onc(-c5ccccc5)c34)cc2)cc1`, the growth with HT29 colon was 92.2%; in the assay on SNB-75 CNS, 67.8%; with SNB-19 CNS, 91.6%; in the assay on U251 CNS, 94%; in the assay on PC-3 prostate it was 67%; with SK-MEL-5 melanoma, 83%. Also, the growth was 64.2% in the assay on UACC-62 melanoma; 86.7% in the assay with LOX IMVI melanoma; 92.1% with SK-MEL-28 melanoma; 101% in the assay on SK-MEL-2 melanoma; 95.6% with EKVX NSCLC; 87.8% in the assay on SN12C renal. Besides, the growth was 90.5% in the assay on UO-31 renal; 91.4% with TK-10 renal; 41.7% with ACHN renal; 84.6% with CAKI-1 renal; 69.2% in the assay with A498 renal; 73.2% in the assay on CCRF-CEM leukemia. Also, the growth in the assay with MOLT-4 leukemia is 85.9%; in the assay on SR leukemia, 43.8%.

As for `O=C(c1ccccc1)N(CCc1ccc(Cl)cc1)C(=S)N(C(=O)c1ccccc1)c1ccccc1`, the growth in the assay with HT29 colon was 104%; with SNB-75 CNS it was 104%; in the assay with SNB-19 CNS it was 109%; in the assay on U251 CNS, 97%; in the assay with PC-3 prostate, 85.7%; with SK-MEL-5 melanoma it was 95.9%. Besides, the growth was 94.5% in the assay on UACC-62 melanoma; 81.5% in the assay with LOX IMVI melanoma; 119% with SK-MEL-28 melanoma; 117% in the assay with SK-MEL-2 melanoma; 102% in the assay on EKVX NSCLC; 100% in the assay with SN12C renal. The growth in the assay with UO-31 renal was 81.7%; in the assay with TK-10 renal, 97.4%; with ACHN renal, 110%; in the assay on CAKI-1 renal, 96.9%; in the assay on A498 renal, 92.3%; with CCRF-CEM leukemia, 8.54% (active). In the assay on MOLT-4 leukemia, the growth is 28.7%.

Consider `CCOC(=O)c1sc(-c2ccc(OS(=O)(=O)c3cccs3)c(C=O)c2)nc1C`, for which the growth was 1.93% (active) in the assay on HT29 colon; 4.62% (active) with SNB-75 CNS; 5.38% (active) in the assay with SNB-19 CNS; 2.52% (active) in the assay on U251 CNS; 11.1% in the assay on PC-3 prostate; -88.9% (active) in the assay with SK-MEL-5 melanoma. For the same molecule, the growth in the assay on UACC-62 melanoma is 2.43% (active); in the assay with LOX IMVI melanoma, -48.2% (active); in the assay with SK-MEL-28 melanoma it was 27.4%; in the assay with SK-MEL-2 melanoma it was 28.6%; in the assay with EKVX NSCLC, 33.6%; with SN12C renal, 1.55% (active). Further, the growth was -4.34% (active) in the assay on UO-31 renal; 12.2% with TK-10 renal; 0.377% (active) with ACHN renal; 2.41% (active) in the assay with CAKI-1 renal; 31.4% in the assay on A498 renal; 7.57% (active) in the assay on CCRF-CEM leukemia. The growth in the assay with MOLT-4 leukemia was -7.85% (active); in the assay with SR leukemia, 3.44% (active).

As for `O=C(c1ccccc1)N(C(=S)NCCc1ccc(Cl)cc1)c1ccccc1`, the growth in the assay on HT29 colon was 101%; with SNB-75 CNS, 118%; in the assay with SNB-19 CNS, 104%; with U251 CNS, 87.6%; in the assay with PC-3 prostate, 83.3%; in the assay with SK-MEL-5 melanoma it was 98.3%. Further, the growth was 96.9% in the assay with UACC-62 melanoma; 68.2% in the assay with LOX IMVI melanoma; 113% in the assay with SK-MEL-28 melanoma; 99.9% in the assay on SK-MEL-2 melanoma; 96.3% in the assay with EKVX NSCLC; 110% in the assay on SN12C renal. Further, the growth is 80% in the assay on UO-31 renal; 82.5% in the assay on TK-10 renal; 108% with ACHN renal; 93.2% in the assay with CAKI-1 renal; 95.3% in the assay on A498 renal; 61.3% in the assay on CCRF-CEM leukemia. Moreover, the growth with MOLT-4 leukemia was 47.6%.

In the case of `CC1=C(C(=O)OCC2CCN(C(=O)OC(C)(C)C)CC2)[C@H](c2cccc(Br)c2)C2=C(CC(C)(C)CC2=O)N1`, the growth with HT29 colon is 16.7%; with SNB-75 CNS, 47.8%; with SNB-19 CNS, 42.5%; in the assay on U251 CNS, 30%; in the assay on PC-3 prostate, 17.5%; with SK-MEL-5 melanoma it was -32.8% (active). The growth in the assay with UACC-62 melanoma was 36.1%; in the assay with LOX IMVI melanoma, 17.5%; in the assay with SK-MEL-28 melanoma, 50.1%; in the assay with SK-MEL-2 melanoma, 61.1%; in the assay with EKVX NSCLC, 49.4%; in the assay on SN12C renal, 31.2%. Also, the growth in the assay with UO-31 renal was 31.2%; with TK-10 renal it was 38.9%; with ACHN renal, 27.9%; with CAKI-1 renal, 26.6%; in the assay on A498 renal, 49.5%; with CCRF-CEM leukemia, 17.9%. In addition, in the assay on MOLT-4 leukemia, the growth was 4.54% (active).

The record behind these values is PubChem BioAssay (NCI).
